From the supplement of paper PMC10849652
About 8,800 targets were measured; listed, in parts, are those with a hit and a random draw of the rest. About 0.5% of all pairs of compound and target were hits.

What was measured:
Assay in all cases: log2 fold change, soluble protein after heating vs DMSO (PISA); higher = thermal stabilisation; K562 lysate, 10 uM; active = over 0.2 and 3.5 SD of the protein, either way, in both replicates (recomputed)
nilotinib = compound: Cc1cn(-c2cc(NC(=O)c3ccc(C)c(Nc4nccc(-c5cccnc5)n4)c3)cc(C(F)(F)F)c2)cn1 [nilotinib]
How it was run: (§1)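 To prepare the extract, K562 pellets were dounce-homogenised in PBS pH 7.4 with 1 mM MgCl2, giving crude material at 1 mg/mL protein. This was treated with 10 μM compound for 30 min, then heated in aliquots for 3 min over 48°C-58°C before pooling and addition of NP-40 to 0.5% at 4°C. Centrifugation at 21,000xg for 90 min left soluble protein in the supernatant, which TMTpro 16plex LC-MS/MS quantified with equalised channel sums. Results are log-two fold changes in thermal stability compared with solvent controls, from duplicates.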

[1] = compound: Cc1nc(Nc2n[nH]c3c2CN(C(=O)N[C@H](CN(C)C)c2ccccc2)C3(C)C)c2sccc2n1
How it was run: as §1

dasatinib = compound: Cc1nc(Nc2ncc(C(=O)Nc3c(C)cccc3Cl)s2)cc(N2CCN(CCO)CC2)n1 [dasatinib]
How it was run: as §1

[2] = compound: Cc1ncc(-c2ccnc(Nc3ccc(S(C)(=O)=O)cc3)n2)n1C(C)C
How it was run: as §1

[3] = compound: Cn1cc(-c2ccc3c(c2)CCN3C(=O)Cc2cccc(C(F)(F)F)c2)c2c(N)ncnc21
How it was run: as §1

quisinostat = compound: Cn1cc(CNCC2CCN(c3ncc(C(=O)NO)cn3)CC2)c2ccccc21 [quisinostat]
How it was run: as §1

tipifarnib = compound: Cn1cncc1[C@@](N)(c1ccc(Cl)cc1)c1ccc2c(c1)c(-c1cccc(Cl)c1)cc(=O)n2C [tipifarnib]
How it was run: as §1

[4] = compound: NC(=O)Nc1cc(-c2cccc(F)c2)sc1C(=O)N[C@H]1CCCNC1
How it was run: as §1

[5] = compound: NC(=O)c1cnc(N[C@@H]2CCCC[C@@H]2N)nc1Nc1cccc(-n2nccn2)c1
How it was run: as §1

[6] = compound: NC1(c2ccc(-c3nc4ccn5c(=O)[nH]nc5c4cc3-c3ccccc3)cc2)CCC1
How it was run: as §1

Measured: log2 fold change

OGT (UniProt O15294)
inactive: nilotinib 0.018 | [1] 0.01 | dasatinib -0.027 | [2] -0.002 | [3] 0.041 | quisinostat -0.067 | tipifarnib -0.012 | [4] 0.026 | [5] 0.009 | [6] -0.023

NIFK (UniProt Q9BYG3)
inactive: nilotinib 0.033 | [1] -0.003 | dasatinib -0.012 | [2] 0.035 | [3] -0.01 | quisinostat -0.042 | tipifarnib 0.002 | [4] 0.037 | [5] -0.016 | [6] -0.038

NIPBL (UniProt Q6KC79)
inactive: nilotinib 0.06 | [1] -0.002 | dasatinib -0.037 | [2] 0.019 | [3] 0.091 | quisinostat -0.043 | tipifarnib 0.014 | [4] 0.02 | [5] 0.003 | [6] 0.018

NFATC2 (UniProt Q13469)
inactive: nilotinib -0.001 | [1] -0.052 | dasatinib -0.033 | [2] 0.061 | [3] -0.001 | quisinostat -0.133 | tipifarnib -0.021 | [4] 0.024 | [5] -0.025 | [6] -0.023

NUMB (UniProt P49757)
inactive: nilotinib -0.03 | [1] -0.024 | dasatinib -0.072 | [2] -0.008 | [3] 0.001 | quisinostat -0.02 | tipifarnib 0.001 | [4] -0.029 | [5] -0.026 | [6] 0.003

NNT (UniProt Q13423)
inactive: nilotinib -0.017 | [1] 0.001 | dasatinib 0.003 | [2] 0.002 | [3] 0.002 | quisinostat 0.01 | tipifarnib 0.009 | [4] -0.021 | [5] 0.002 | [6] 0.001

NR2F2 (UniProt P24468)
inactive: nilotinib -0.063 | [1] 0.107 | dasatinib -0.027 | [2] -0.125 | [3] -0.006 | quisinostat -0.024 | tipifarnib 0.034 | [4] 0.125 | [5] 0.024 | [6] 0.029

NCAPH2 (UniProt Q6IBW4)
UniProt Q6IBW4, sequence (Q6IBW4 whole entry, looked up): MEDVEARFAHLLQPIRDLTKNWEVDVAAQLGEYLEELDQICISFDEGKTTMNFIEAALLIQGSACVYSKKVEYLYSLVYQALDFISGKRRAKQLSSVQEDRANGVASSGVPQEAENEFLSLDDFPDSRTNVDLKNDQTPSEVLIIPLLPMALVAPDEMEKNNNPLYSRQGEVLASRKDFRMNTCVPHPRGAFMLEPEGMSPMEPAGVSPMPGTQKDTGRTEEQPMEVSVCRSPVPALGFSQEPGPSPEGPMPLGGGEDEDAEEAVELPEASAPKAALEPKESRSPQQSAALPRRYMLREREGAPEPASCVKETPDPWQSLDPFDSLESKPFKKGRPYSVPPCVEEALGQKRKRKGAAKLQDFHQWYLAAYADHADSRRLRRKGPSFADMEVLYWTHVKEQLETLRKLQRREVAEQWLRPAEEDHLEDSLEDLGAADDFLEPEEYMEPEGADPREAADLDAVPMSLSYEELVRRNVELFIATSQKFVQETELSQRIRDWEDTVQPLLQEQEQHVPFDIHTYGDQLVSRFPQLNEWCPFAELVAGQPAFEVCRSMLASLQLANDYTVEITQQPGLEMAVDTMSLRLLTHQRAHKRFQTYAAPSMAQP
inactive: nilotinib -0.029 | [1] 0 | dasatinib -0.011 | [2] -0.048 | [3] 0.066 | quisinostat 0.051 | tipifarnib -0.014 | [4] 0.058 | [5] 0.004 | [6] 0.025

NUCB2 (UniProt P80303)
UniProt P80303, sequence (P80303 whole entry, looked up): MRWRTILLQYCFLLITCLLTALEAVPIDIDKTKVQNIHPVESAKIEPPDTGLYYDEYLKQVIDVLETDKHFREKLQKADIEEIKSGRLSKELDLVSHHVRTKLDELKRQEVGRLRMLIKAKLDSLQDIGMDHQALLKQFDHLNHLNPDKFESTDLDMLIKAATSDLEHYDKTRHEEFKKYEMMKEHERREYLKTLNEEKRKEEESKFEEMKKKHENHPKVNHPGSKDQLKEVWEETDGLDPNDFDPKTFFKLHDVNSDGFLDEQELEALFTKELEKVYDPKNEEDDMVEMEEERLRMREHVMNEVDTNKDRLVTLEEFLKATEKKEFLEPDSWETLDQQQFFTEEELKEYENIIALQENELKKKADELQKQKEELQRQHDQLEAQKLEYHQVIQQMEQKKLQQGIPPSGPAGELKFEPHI
inactive: nilotinib -0.016 | [1] 0.015 | dasatinib 0.007 | [2] -0.019 | [3] -0.009 | quisinostat 0.016 | tipifarnib 0.011 | [4] -0.003 | [5] -0.001 | [6] 0.014

NEDD8 (UniProt Q15843)
inactive: nilotinib 0.004 | [1] -0.073 | dasatinib 0.027 | [2] 0.103 | [3] -0.034 | quisinostat 0.034 | tipifarnib 0.066 | [4] -0.038 | [5] -0.057 | [6] 0.018

NUP98 (UniProt P52948)
inactive: nilotinib -0.041 | [1] -0.017 | dasatinib -0.053 | [2] -0.008 | [3] 0.031 | quisinostat -0.049 | tipifarnib -0.12 | [4] 0.055 | [5] -0.002 | [6] 0.003

MRPS12 (UniProt O15235)
inactive: nilotinib -0.026 | [1] 0.061 | dasatinib -0.104 | [2] -0.041 | [3] -0.007 | quisinostat -0.051 | tipifarnib -0.012 | [4] 0.01 | [5] 0.018 | [6] 0.063

MTOR (UniProt P42345)
inactive: nilotinib 0.007 | [1] -0.022 | dasatinib -0.064 | [2] 0.001 | [3] 0.039 | quisinostat -0.067 | tipifarnib 0.015 | [4] 0.04 | [5] 0.017 | [6] -0.033

NTMT1 (UniProt Q9BV86)
UniProt Q9BV86, sequence (Q9BV86 whole entry, looked up): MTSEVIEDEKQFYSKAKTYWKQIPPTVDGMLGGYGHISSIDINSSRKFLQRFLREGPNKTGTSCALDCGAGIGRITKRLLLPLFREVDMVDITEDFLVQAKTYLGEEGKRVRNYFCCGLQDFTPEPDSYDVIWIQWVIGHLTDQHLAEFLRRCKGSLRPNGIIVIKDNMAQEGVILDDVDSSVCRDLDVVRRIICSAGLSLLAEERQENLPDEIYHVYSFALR
inactive: nilotinib -0.033 | [1] -0.026 | dasatinib -0.053 | [2] 0.002 | [3] 0.047 | quisinostat -0.051 | tipifarnib 0.012 | [4] 0.07 | [5] -0.049 | [6] -0.002

NCAPG2 (UniProt Q86XI2)
inactive: nilotinib -0.002 | [1] -0.035 | dasatinib -0.078 | [2] -0.024 | [3] -0.015 | quisinostat -0.092 | tipifarnib 0.003 | [4] 0.061 | [5] 0.045 | [6] -0.031

NCAPD2 (UniProt Q15021)
inactive: nilotinib 0.006 | [1] 0.01 | dasatinib -0.037 | [2] -0.001 | [3] 0.031 | quisinostat -0.064 | tipifarnib -0.019 | [4] 0.044 | [5] 0.003 | [6] -0.009

OSBP (UniProt P22059)
UniProt P22059, sequence (P22059 whole entry, looked up): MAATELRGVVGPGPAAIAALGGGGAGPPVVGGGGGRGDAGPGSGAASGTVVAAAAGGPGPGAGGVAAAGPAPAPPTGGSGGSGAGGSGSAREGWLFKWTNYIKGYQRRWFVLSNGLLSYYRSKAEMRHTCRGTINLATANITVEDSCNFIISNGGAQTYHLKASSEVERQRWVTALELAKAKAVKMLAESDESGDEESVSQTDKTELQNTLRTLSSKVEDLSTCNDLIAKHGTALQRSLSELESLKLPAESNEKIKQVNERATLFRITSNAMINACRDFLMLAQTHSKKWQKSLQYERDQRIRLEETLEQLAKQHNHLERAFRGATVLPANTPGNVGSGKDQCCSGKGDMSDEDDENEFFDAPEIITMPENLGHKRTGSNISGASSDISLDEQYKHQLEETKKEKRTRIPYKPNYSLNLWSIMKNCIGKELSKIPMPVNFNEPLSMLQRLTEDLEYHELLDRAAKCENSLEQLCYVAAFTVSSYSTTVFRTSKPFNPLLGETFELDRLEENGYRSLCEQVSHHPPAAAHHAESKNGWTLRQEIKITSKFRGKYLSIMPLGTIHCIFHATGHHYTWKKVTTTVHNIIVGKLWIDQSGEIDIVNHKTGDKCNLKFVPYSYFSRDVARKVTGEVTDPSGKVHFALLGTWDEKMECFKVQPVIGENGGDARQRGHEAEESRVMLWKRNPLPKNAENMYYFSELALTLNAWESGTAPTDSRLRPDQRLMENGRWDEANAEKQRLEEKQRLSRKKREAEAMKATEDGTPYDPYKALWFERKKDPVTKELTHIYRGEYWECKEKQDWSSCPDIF
inactive: nilotinib -0.073 | [1] 0.005 | [2] -0.015 | [3] -0.011 | quisinostat 0 | tipifarnib 0.042 | [4] 0.012 | [5] 0.031 | [6] 0.04
active: dasatinib -0.221

MYO1C (UniProt O00159)
inactive: nilotinib 0.019 | [1] -0.013 | dasatinib 0.112 | [2] 0.005 | [3] -0.038 | quisinostat -0.052 | tipifarnib 0.019 | [4] -0.082 | [5] 0 | [6] -0.087

MYD88 isoform 6 (UniProt Q99836)
inactive: nilotinib -0.003 | [1] 0.001 | dasatinib -0.021 | [2] -0.027 | [3] 0.024 | quisinostat -0.033 | tipifarnib 0.004 | [4] 0 | [5] 0.03 | [6] 0.054

MSI2 (UniProt Q96DH6)
inactive: nilotinib -0.089 | [1] 0.011 | dasatinib 0.01 | [2] 0.009 | [3] 0.049 | quisinostat 0.023 | tipifarnib -0.057 | [4] 0.029 | [5] 0.028 | [6] -0.016

PBK (UniProt Q96KB5)
UniProt Q96KB5, sequence (Q96KB5 whole entry, looked up): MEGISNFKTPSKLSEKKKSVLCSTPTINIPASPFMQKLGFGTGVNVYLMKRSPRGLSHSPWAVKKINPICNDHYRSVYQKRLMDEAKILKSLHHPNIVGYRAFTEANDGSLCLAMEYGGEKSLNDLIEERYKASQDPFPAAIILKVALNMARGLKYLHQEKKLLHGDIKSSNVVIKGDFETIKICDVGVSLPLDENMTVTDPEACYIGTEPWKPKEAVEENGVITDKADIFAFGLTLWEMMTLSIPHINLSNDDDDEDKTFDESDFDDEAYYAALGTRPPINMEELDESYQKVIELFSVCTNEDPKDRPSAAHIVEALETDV
inactive: nilotinib -0.01 | [1] 0.006 | dasatinib -0.035 | [2] 0.017 | [3] 0.017 | quisinostat -0.02 | tipifarnib 0.033 | [4] 0.032 | [5] 0.017 | [6] 0.024

OGFOD2 (UniProt Q6N063)
UniProt Q6N063, sequence (Q6N063 whole entry, looked up): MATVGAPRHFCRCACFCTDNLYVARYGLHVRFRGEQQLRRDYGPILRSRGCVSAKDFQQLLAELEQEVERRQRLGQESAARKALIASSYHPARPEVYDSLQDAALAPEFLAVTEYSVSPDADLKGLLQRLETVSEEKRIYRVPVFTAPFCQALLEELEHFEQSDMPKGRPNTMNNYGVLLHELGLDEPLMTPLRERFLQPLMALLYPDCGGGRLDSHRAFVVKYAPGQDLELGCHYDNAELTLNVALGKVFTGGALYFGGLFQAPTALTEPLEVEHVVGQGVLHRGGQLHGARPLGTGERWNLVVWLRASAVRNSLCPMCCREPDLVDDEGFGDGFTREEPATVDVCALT
inactive: nilotinib -0.002 | [1] 0.005 | dasatinib 0.006 | [2] 0.063 | [3] 0.048 | quisinostat 0.031 | tipifarnib 0.026 | [4] 0.049 | [5] -0.017 | [6] 0.049

NELFCD (UniProt Q8IXH7)
UniProt Q8IXH7, sequence (Q8IXH7 whole entry, looked up): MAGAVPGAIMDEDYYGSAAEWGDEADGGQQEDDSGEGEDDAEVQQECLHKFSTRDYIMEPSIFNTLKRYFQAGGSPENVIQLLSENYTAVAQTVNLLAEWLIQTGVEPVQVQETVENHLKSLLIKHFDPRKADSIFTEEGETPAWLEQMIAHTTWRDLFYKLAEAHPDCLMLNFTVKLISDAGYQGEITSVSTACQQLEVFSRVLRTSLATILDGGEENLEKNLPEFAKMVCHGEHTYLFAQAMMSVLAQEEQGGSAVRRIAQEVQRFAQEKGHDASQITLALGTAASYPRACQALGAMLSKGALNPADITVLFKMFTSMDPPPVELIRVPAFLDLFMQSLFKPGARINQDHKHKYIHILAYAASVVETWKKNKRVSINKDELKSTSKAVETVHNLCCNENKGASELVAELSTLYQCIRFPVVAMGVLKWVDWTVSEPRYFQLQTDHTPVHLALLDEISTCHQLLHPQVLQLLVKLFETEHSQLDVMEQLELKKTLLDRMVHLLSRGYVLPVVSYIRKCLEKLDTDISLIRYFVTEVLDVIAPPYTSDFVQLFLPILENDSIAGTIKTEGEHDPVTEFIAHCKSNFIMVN
inactive: nilotinib -0.024 | [1] 0.015 | dasatinib -0.019 | [2] -0.025 | [3] 0.034 | quisinostat -0.083 | tipifarnib -0.032 | [4] 0.046 | [5] 0.013 | [6] -0.031

NUB1 (UniProt Q9Y5A7)
UniProt Q9Y5A7, sequence (Q9Y5A7 whole entry, looked up): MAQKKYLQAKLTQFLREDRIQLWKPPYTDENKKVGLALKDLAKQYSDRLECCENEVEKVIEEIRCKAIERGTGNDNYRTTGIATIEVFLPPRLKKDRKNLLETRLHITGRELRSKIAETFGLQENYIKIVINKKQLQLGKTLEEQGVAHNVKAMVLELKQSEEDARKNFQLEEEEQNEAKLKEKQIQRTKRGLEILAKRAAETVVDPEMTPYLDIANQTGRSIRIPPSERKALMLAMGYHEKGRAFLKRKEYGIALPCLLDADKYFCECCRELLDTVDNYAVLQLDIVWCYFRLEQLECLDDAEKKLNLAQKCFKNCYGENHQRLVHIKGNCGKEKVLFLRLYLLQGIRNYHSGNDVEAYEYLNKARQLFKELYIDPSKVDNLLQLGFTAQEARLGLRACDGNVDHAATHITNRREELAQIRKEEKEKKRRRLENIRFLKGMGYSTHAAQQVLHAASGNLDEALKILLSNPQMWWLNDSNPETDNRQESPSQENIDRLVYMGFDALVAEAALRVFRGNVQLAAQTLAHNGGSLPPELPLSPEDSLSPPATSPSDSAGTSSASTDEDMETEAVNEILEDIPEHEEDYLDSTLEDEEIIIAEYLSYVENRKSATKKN
inactive: nilotinib -0.021 | [1] 0.025 | dasatinib -0.03 | [2] 0.028 | [3] 0.014 | quisinostat 0.035 | tipifarnib 0.003 | [4] 0.018 | [5] 0.004 | [6] -0.002

NOB1 (UniProt Q9ULX3)
UniProt Q9ULX3, sequence (Q9ULX3 whole entry, looked up): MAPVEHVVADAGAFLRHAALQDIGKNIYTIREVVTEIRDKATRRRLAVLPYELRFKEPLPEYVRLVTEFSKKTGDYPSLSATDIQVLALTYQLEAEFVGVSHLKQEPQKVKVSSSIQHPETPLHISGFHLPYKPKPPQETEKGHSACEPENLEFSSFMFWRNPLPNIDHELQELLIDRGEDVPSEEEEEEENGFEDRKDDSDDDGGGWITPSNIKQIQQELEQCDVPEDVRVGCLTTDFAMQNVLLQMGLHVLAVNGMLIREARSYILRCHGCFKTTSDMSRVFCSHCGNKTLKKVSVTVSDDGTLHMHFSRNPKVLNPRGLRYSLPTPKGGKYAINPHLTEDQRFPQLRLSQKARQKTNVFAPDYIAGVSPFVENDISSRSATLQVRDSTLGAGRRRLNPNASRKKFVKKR
inactive: nilotinib 0.018 | [1] -0.026 | dasatinib 0.004 | [2] -0.066 | [3] 0.044 | quisinostat 0.041 | tipifarnib 0 | [4] 0.043 | [5] -0.018 | [6] 0.058

OAT (UniProt P04181)
inactive: nilotinib 0.012 | [1] -0.038 | dasatinib -0.033 | [2] 0.003 | [3] -0.012 | quisinostat -0.002 | tipifarnib 0.024 | [4] -0.01 | [5] 0.019 | [6] -0.018

NFATC2IP (UniProt Q8NCF5)
UniProt Q8NCF5, sequence (Q8NCF5 whole entry, looked up): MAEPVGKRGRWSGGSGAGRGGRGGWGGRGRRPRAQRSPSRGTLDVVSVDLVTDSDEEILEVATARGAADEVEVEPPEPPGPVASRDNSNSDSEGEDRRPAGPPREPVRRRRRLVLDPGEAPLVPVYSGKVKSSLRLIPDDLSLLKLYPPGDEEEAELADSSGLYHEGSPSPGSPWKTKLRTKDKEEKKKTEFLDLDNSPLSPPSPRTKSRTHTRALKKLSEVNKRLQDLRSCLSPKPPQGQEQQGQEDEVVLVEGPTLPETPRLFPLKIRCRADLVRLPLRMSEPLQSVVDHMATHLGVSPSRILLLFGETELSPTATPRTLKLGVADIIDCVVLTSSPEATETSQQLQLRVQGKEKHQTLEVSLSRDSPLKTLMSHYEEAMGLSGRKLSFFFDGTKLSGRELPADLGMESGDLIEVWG
inactive: nilotinib 0.027 | [1] -0.015 | dasatinib 0.071 | [2] -0.055 | [3] 0.005 | quisinostat 0.019 | tipifarnib 0.061 | [4] 0 | [5] -0.015 | [6] 0.03

PAGE2B (UniProt Q5JRK9)
UniProt Q5JRK9, sequence (Q5JRK9 whole entry, looked up): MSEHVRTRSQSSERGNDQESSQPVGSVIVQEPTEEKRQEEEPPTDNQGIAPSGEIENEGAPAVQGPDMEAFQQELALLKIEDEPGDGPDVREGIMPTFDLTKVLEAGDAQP
inactive: nilotinib 0.036 | [1] -0.007 | dasatinib 0.032 | [2] 0.062 | [3] -0.016 | quisinostat 0.001 | tipifarnib 0.026 | [4] 0.041 | [5] -0.018 | [6] 0.164

NUP93 (UniProt Q8N1F7)
inactive: nilotinib -0.02 | [1] 0.001 | dasatinib -0.098 | [2] -0.006 | [3] 0.031 | quisinostat 0.037 | tipifarnib -0.04 | [4] 0.021 | [5] 0.018 | [6] -0.005

MSH6 (UniProt P52701)
inactive: nilotinib -0.005 | [1] 0.011 | dasatinib -0.073 | [2] -0.002 | [3] 0.03 | quisinostat -0.091 | tipifarnib -0.009 | [4] 0.072 | [5] 0.006 | [6] -0.045
